# Rows were chosen to be rich in hits. Some 3% of all compounds tested hit in one or more screens of this group.
# SKKanGAS inh – blocks kanamycin growth of S. pyogenes SKKanGAS strain; BacTiter-Glo, 6 h; inhibition, % at 7.5 µM; hit rate 1.3% among 300,000;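 active = mean replicate score, as percent of positive control median, at least 50; inconclusive = mean below 50 but one replicate at or above 50; inactive = mean and every replicate below 50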;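 note: strain carries kanamycin resistance gene driven by streptokinase promoter and grows in 40 µg/ml kanamycin; loss of luminescence reflects streptokinase promoter inhibition or plain growth inhibition; 0% = median of DMSO wells and 100% = positive control at its reference dose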
# IEC-6 tox – kills IEC-6 intestinal cells in KLF5 counter-screen | IEC-6 cytotoxicity, luminescence viability | hit rate 0.78% among 290,000 | AID 1825 | inhibition, % at 5 µM; in the data active = inhibition above about 22%;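 note: 0% = plate median of test compound wells and 100% = cytotoxic reference compound wells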
# KLF5 inhibitor – suppresses KLF5 promoter-driven expression | DLD-1 KLF5 promoter-luciferase reporter, luminescence | inhibition, % at 5 µM | hit rate 0.23% among 290,000 | AID 1700;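 active = inhibition above a per-plate limit of that plate's mean compound inhibition plus 3 SD, cut at about 60% in these data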;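 note: 0% = DMSO wells and 100% = LY294002 at 200 µM; higher means less KLF5 promoter-driven luciferase light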
# CSC inhib – cancer stem cell inhibition | cancer stem cell-like cells viability, luminescence | inhibition, % at 7.5 µM | hit rate 1.1% among 300,000 | AID 2717; in the data active = inhibition above about 75%; inconclusive = no clear call, values can overlap the other calls; tested in HMLE shEcad cells
# aSyn UTR inh – MLPCN primary screen, SNCA 5' untranslated region; alpha-synuclein 5'UTR reporter, inhibitor activity; inhibition, % (tested at 7.5 µM); hit rate 0.82% among 300,000; AID 1813; in the data active = inhibition above about 60%; inconclusive = no clear call, values can overlap the other calls;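 note: H4 neuroglioblastoma cells stably carrying SNCA 5'UTR luciferase fusion; 0% = DMSO wells and 100% = positive control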
# * marks the source's active call; other numbers are inactive results; u = inconclusive; x = no result given.
SMILES,SKKanGAS inh,IEC-6 tox,KLF5 inhibitor,CSC inhib,aSyn UTR inh
Oc1ccc2ccccc2c1/C=N/Nc1ccccc1,0.5,0.0,-20.7,40.9,-41.8
Cc1ccc(-n2c(-c3ccccc3)c[n+]3c2CCc2ccccc2-3)c(C)c1,x,27.0*,28.4,28.3,x
CC(C)CNC(=O)COC(=O)CNC(=O)c1cc(Cl)cc([N+](=O)[O-])c1,-1.1,-5.8,-3.6,-3.7,9.3
COc1cccc(/C=N/Nc2nc3ccccc3[nH]2)c1O,78.9*,4.7,36.3,67.5,32.7
CCc1cccc2sc(N3CCN(C(=O)c4ccc([N+](=O)[O-])o4)CC3)nc12,58.7*,x,x,4.6,-49.3
Cc1c(Nc2cc(N3CCOCC3)c3nonc3c2[N+](=O)[O-])c(=O)n(-c2ccccc2)n1C,0.1,-3.9,-40.7,12.5,1.6
OCCN(CCO)CC(O)COc1ccc(C23CC4CC(CC(C4)C2)C3)cc1 (centres undefined),6.1,-7.0,1.7,77.6*,76.3*
CC(C)C1CC(CCN2CCCCC2)(c2ccccc2)CCO1 (centres undefined),-3.3,3.6,-18.0,-7.9,3.6
CCCCCCCCCCCCC/C=C/[C@@H](O)[C@@H](N)CO,93.9*,x,x,1.5,-25.4
CN(c1ccccc1)c1nc(N2CCCC2)nc(-n2ccnc2)n1,52.3*,0.9,-27.0,18.8,9.2
O=C(COc1cccc2ccccc12)N/N=C/c1ccccc1OCc1ccc(C(=O)O)cc1,13.3,2.3,-23.0,-12.0,-18.9
CCCCCOc1ccc(C2C(C(=O)c3ccc(C)o3)=C(O)C(=O)N2c2cc(C)on2)cc1 (centres undefined),81.4*,-10.2,-44.6,-2.1,-24.1
COc1ccccc1C(=O)NCC(=O)OCCCOC(=O)CNC(=O)c1ccccc1OC,18.0,-5.3,-21.4,-3.7,3.8
CCn1nc([N+](=O)[O-])c(C(C#N)c2nc3ccccc3n2C)c(Cl)c1=O (centres undefined),11.4,2.6,-26.1,30.5,-46.2
CC(C)c1ccccc1-n1c(SCc2cc(=O)oc3ccc4ccccc4c23)nnc1-c1cccnc1,23.7,2.1,-25.0,75.8*,-22.8
NC(=O)CC(NC(=O)Cc1ccc(Cl)cc1)c1ccc(NCc2ccccc2)c([N+](=O)[O-])c1 (centres undefined),-1.2,x,x,1.8,-16.9
Cc1ccc(NC(=O)CSc2nc(O)cc(=O)n2-c2ccc(C)cc2)cc1,76.6*,-5.1,-23.5,13.3,21.7
CCCCCCOc1ccc(/C(C)=N/NC2=NCCN2)cc1,3.8,-0.2,-14.3,99.7*,-45.7
COc1ccc(S(=O)(=O)NCC2CCCN(Cc3cn(C)nc3C)C2)cc1 (centres undefined),-9.3,-3.9,-6.3,17.0,-3.0
CS(=O)(=O)NCC(c1ccco1)N1CCN(c2ccc(F)cc2)CC1 (centres undefined),0.2,2.1,0.3,-5.8,-12.4
O=C(CCCSc1ccccc1)Nc1nc(-c2ccccn2)cs1,105.1*,3.6,9.8,14.9,18.9
O=[N+]([O-])c1cc(S(=O)(=O)Nc2ccccc2)ccc1N1CCN(c2ccccc2)CC1,49.6*,-4.8,-3.6,29.9,4.7
Nc1nn(-c2ccccc2)c(N)c1N=Nc1ccc2c(c1)OCO2,-11.7,57.9*,-64.3,53.7,-42.2
C[C@H](NC(=O)c1ccccc1)C(=O)Nc1nc(-c2ccccn2)cs1,19.4,15.5,-25.8,12.9,-10.6
CCCOc1ccc(C(=O)N2CCN(c3ccc(N)cc3Cl)CC2)cc1,0.8,-3.3,-11.2,76.3*,-11.7
SMILES,SKKanGAS inh,IEC-6 tox,KLF5 inhibitor,CSC inhib,aSyn UTR inh
O=[N+]([O-])c1ccc(Nc2nccc(Cl)n2)cc1,0.2,x,x,1.2,-44.4
CC(/C=N/NC(=O)c1cc(-c2ccncc2)nc2ccccc12)=C\c1ccco1,-3.6,-6.5,-20.7,x,86.1*
Cc1cc(C)c(CSc2ncc(-c3ccc([N+](=O)[O-])cc3)[nH]2)c(C)c1,73.5*,4.0,-14.9,62.7,-4.8
C#CCOCCOCCOCCNc1nc(N2CCN(C(=O)CCCCCCCCCCNC(=O)[C@H](CO)n3cc(CCCSC)nn3)CC2)nc(N2CCN(C(=O)CCCCCCCCCCNC(=O)[C@H](CO)n3cc(CCCSC)nn3)CC2)n1,4.3,x,x,-19.2,-9.1
O=C(NC1CCCC1)C1CCN(C(=O)c2cccc(Cl)c2)CC1,9.9,8.2,7.5,x,-6.4
CSc1ccc(-c2nc(CSCC(=O)NC3CC3)c(C)o2)cc1,-4.7,-4.6,-28.9,-8.8,12.0
O=C(COc1ccc(Cl)cc1)Nc1nnc(-c2ccc3c(c2)CCCC3)o1,97.3*,7.6,-26.1,22.7,-53.0
COc1ccc2cc(C(=O)C3CCCN(Cc4cccc(C)n4)C3)ccc2c1 (centres undefined),79.1*,9.1,-0.8,-7.0,43.1
CC(=O)Oc1ccc([C@@H]2COc3c(ccc4c3C=CC(C)(C)O4)C2)c(OC(C)=O)c1,8.9,x,x,-6.2,-152.4
COc1ccc(-c2nc(-c3ccc(NC(=O)c4ccncc4)cc3)no2)cc1OC,54.6*,3.5,15.1,30.3,-155.0
FC(F)(F)c1cc(-c2ccccc2)nc(N2CCCCC2)n1,84.3*,-0.7,3.7,4.9,21.6
CCOc1ccc(C2/C(=C(/O)c3ccc(S(=O)(=O)N4CCCCC4)cc3)C(=O)C(=O)N2CCCOC)cc1OC (centres undefined),0.1,3.6,5.8,2.3,8.0
O=C(Nc1cc(Cl)cc(Cl)c1)N1CCCC1,58.7*,-3.5,-19.5,20.4,-2.8
O=C(CSc1nc2ccccc2[nH]1)Nc1nc(-c2cccc(Br)c2)cs1,80.2*,-3.6,-27.6,-10.7,-85.3
CCOc1ncccc1C(=O)OCC(=O)c1ccc(F)cc1,-1.5,-1.6,-23.4,-0.7,-4.9
O=C(c1ccc(OC2CCN(Cc3ccccn3)CC2)cc1)N1CCCCO1,-0.6,-1.9,-10.2,-4.1,-11.2
CSCCC(=O)Nc1nc(-c2ccccn2)cs1,x,1.7,19.8,x,x
COc1ccc(-c2nsc3c(N4CCN(S(=O)(=O)c5ccccc5F)CC4)ncnc23)cc1,2.6,-2.5,-11.6,2.8,-69.3
O=C(N/N=C/c1cc(Br)ccc1O)c1ccccc1Cl,68.4*,4.7,14.3,20.1,67.1*
CC(C)(C)OC(=O)[C@H](Cc1ccccc1)NC(=O)c1[nH]cnc1C(=O)Nc1ccc(Cl)cc1,90.8*,x,x,119.6*,16.0
Cn1cnc([N+](=O)[O-])c1S(=O)(=O)c1cccc(Cl)c1,4.8,67.9*,-3.5,32.6,-2.8
Cc1nc2cc(-c3ccccc3)sc2c(=O)n1N,63.0*,15.5,65.0*,13.2,110.7*
Cc1ccc(C(=O)Cn2nnc3c(sc4nc5c(c(-c6ccccc6)c43)CCC5)c2=O)cc1,4.6,7.6,6.0,85.8*,-4.7
O=[N+]([O-])c1ccc(S(=O)(=O)CC(CN2CCCCC2)N2CCCCC2)cc1 (centres undefined),-14.7,1.7,-12.0,78.3*,10.2
C[C@@H]1C(=O)O[C@H]2[C@H](O)[C@@]34[C@H]5C[C@@H](C(C)(C)C)[C@]36[C@@H](OC(=O)[C@@H]6O)O[C@@]4(C(=O)O5)[C@@]12O,2.2,-2.1,-37.8,-13.8,-10.1

# Screens as filed in PubChem BioAssay.
